Measurements: PubChem BioAssay AID1159580 (chemical genetic matrix, 2015)
Screen size: about 5,500 compounds; about 2,000 (36%) were called active. Roughly 18% stayed inconclusive and do not appear here. Rule as the data show it: active = normalized growth mostly below about 0.91 (no sharp cut-off); inconclusive = no clear call, values can overlap the other calls; inactive = mostly above about 0.92. The list shows a part of the results.

Test: chemical genetic growth profiling, strain panel (AID 1159580);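 also: tested at 20 µM; growth read once vehicle control cultures reached saturation at 30 °C; 1 = growth at the plate median or of vehicle wells; lower values mean less growth of the strain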
Details: growth OD

Measured: normalized growth

CC(C)=CCc1c2c(c(O)c3c(=O)c(O)c(-c4ccccc4)oc13)C=CC(C)(C)O2
active: S. cerevisiae deletion strains, locus YAL021C, strain ccr4, active compounds read low 0.79 | S. cerevisiae deletion strains, locus YAL026C, strain drs2, active compounds read low 0.566 | S. cerevisiae deletion strains, locus YAL030W, strain snc1, active compounds read low 0.886 | S. cerevisiae deletion strains, locus YBL061C, strain skt5, active compounds read low 0.688 | S. cerevisiae deletion strains, locus YBR023C, strain chs3, active compounds read low 0.687 | S. cerevisiae deletion strains, locus YBR229C, strain ROT2, active compounds read low 0.829 | S. cerevisiae deletion strains, locus YBR231C, strain swc5, active compounds read low 0.678 | S. cerevisiae deletion strains, locus YCL011C, strain gbp2, active compounds read low 0.683 | S. cerevisiae deletion strains, locus YCL029C, strain bik1, active compounds read low 0.678 | S. cerevisiae deletion strains, locus YCL061C, strain MRC1, active compounds read low 0.748 | S. cerevisiae deletion strains, locus YCL069W, strain vba3, active compounds read low 0.751 | S. cerevisiae deletion strains, locus YCR088W, strain abp1, active compounds read low 0.835 | S. cerevisiae deletion strains, locus YDL035C, strain GPR1, active compounds read low 0.589 | S. cerevisiae deletion strains, locus YDL074C, strain BRE1, active compounds read low 0.49 | S. cerevisiae deletion strains, locus YDL101C, strain DUN1, active compounds read low 0.628 | S. cerevisiae deletion strains, locus YDL185W, strain tfp1, active compounds read low 0.769 | S. cerevisiae deletion strains, locus YDL192W, strain arf1, active compounds read low 0.732 | S. cerevisiae deletion strains, locus YDR069C, strain doa4, active compounds read low 0.613 | S. cerevisiae deletion strains, locus YDR101C, strain arx1, active compounds read low 0.809 | S. cerevisiae deletion strains, locus YDR162C, strain NBP2, active compounds read low 0.326 | S. cerevisiae deletion strains, locus YDR297W, strain sur2, active compounds read low 0.821 | S. cerevisiae deletion strains, locus YDR318W, strain mcm21, active compounds read low 0.73 | S. cerevisiae deletion strains, locus YDR334W, strain swr1, active compounds read low 0.582 | S. cerevisiae deletion strains, locus YDR335W, strain msn5, active compounds read low 0.793 | S. cerevisiae deletion strains, locus YDR388W, active compounds read low 0.745 | S. cerevisiae deletion strains, locus YDR392W, strain spt3, active compounds read low 0.602 | S. cerevisiae deletion strains, locus YDR502C, strain sam2, active compounds read low 0.794 | S. cerevisiae deletion strains, locus YEL003W, strain gim4, active compounds read low 0.683 | S. cerevisiae deletion strains, locus YEL037C, strain rad23, active compounds read low 0.788 | S. cerevisiae deletion strains, locus YEL061C, strain CIN8 (second series), active compounds read low 0.876 | S. cerevisiae deletion strains, locus YER015W, strain faa2, active compounds read low 0.457 | S. cerevisiae deletion strains, locus YER111C, strain swi4, active compounds read low 0.734 | S. cerevisiae deletion strains, locus YER155C, strain BEM2 (second series), active compounds read low 0.755 | S. cerevisiae deletion strains, locus YER155C, strain BEM2, active compounds read low 0.762 | S. cerevisiae deletion strains, locus YER167W, strain BCK2, active compounds read low 0.683 | S. cerevisiae deletion strains, locus YFR010W, strain ubp6, active compounds read low 0.632 | S. cerevisiae deletion strains, locus YGL086W, strain mad1, active compounds read low 0.701 | S. cerevisiae deletion strains, locus YGL173C, strain kem1, active compounds read low 0.475 | S. cerevisiae deletion strains, locus YGL248W, strain PDE1, active compounds read low 0.586 | S. cerevisiae deletion strains, locus YGL253W, strain hxk2, active compounds read low 0.657 | S. cerevisiae deletion strains, locus YGR078C, strain PAC10, active compounds read low 0.554 | S. cerevisiae deletion strains, locus YGR135W, strain pre9, active compounds read low 0.69 | S. cerevisiae deletion strains, locus YHR027C, strain rpn1, active compounds read low 0.356 | S. cerevisiae deletion strains, locus YHR079C, strain IRE1 (second series), active compounds read low 0.774 | S. cerevisiae deletion strains, locus YHR094C, strain hxt1, active compounds read low 0.828 | S. cerevisiae deletion strains, locus YHR129C, strain ARP1, active compounds read low 0.55 | S. cerevisiae deletion strains, locus YHR142W, strain chs7, active compounds read low 0.653 | S. cerevisiae deletion strains, locus YHR200W, strain rpn10, active compounds read low 0.731 | S. cerevisiae deletion strains, locus YIL066C, strain RNR3, active compounds read low 0.54 | S. cerevisiae deletion strains, locus YIL073C, strain SPO22, active compounds read low 0.32 | S. cerevisiae deletion strains, locus YIL125W, strain kgd1, active compounds read low 0.88 | S. cerevisiae deletion strains, locus YIR030C, strain dcg1, active compounds read low 0.837 | S. cerevisiae deletion strains, locus YJL092W, strain hpr5, active compounds read low 0.834 | S. cerevisiae deletion strains, locus YJL095W, strain BCK1 (second series), active compounds read low 0.628 | S. cerevisiae deletion strains, locus YJL095W, strain BCK1, active compounds read low 0.379 | S. cerevisiae deletion strains, locus YJL115W, strain asf1, active compounds read low 0.829 | S. cerevisiae deletion strains, locus YJL134W, strain LCB3, active compounds read low 0.778 | S. cerevisiae deletion strains, locus YJL154C, strain vps35, active compounds read low 0.817 | S. cerevisiae deletion strains, locus YJL164C, strain tpk1, active compounds read low 0.732 | S. cerevisiae deletion strains, locus YJL166W, strain qcr8, active compounds read low 0.891 | S. cerevisiae deletion strains, locus YJL168C, strain set2, active compounds read low 0.864 | S. cerevisiae deletion strains, locus YJL187C, strain SWE1 (second series), active compounds read low 0.417 | S. cerevisiae deletion strains, locus YJL187C, strain SWE1, active compounds read low 0.639 | S. cerevisiae deletion strains, locus YJR043C, strain POL32, active compounds read low 0.496 | S. cerevisiae deletion strains, locus YKL190W, strain CNB1, active compounds read low 0.585 | S. cerevisiae deletion strains, locus YKR001C, strain vps1, active compounds read low 0.816 | S. cerevisiae deletion strains, locus YKR026C, strain gcn3, active compounds read low 0.899 | S. cerevisiae deletion strains, locus YKR091W, strain srl3, active compounds read low 0.831 | S. cerevisiae deletion strains, locus YLL001W, strain dnm1, active compounds read low 0.74 | S. cerevisiae deletion strains, locus YLR027C, strain aat2, active compounds read low 0.86 | S. cerevisiae deletion strains, locus YLR039C, strain RIC1, active compounds read low 0.379 | S. cerevisiae deletion strains, locus YLR058C, strain SHM2, active compounds read low 0.563 | S. cerevisiae deletion strains, locus YLR221C, strain rsa3, active compounds read low 0.835 | S. cerevisiae deletion strains, locus YLR258W, strain gsy2, active compounds read low 0.892 | S. cerevisiae deletion strains, locus YLR262C, strain YPT6 (second series), active compounds read low 0.542 | S. cerevisiae deletion strains, locus YLR268W, strain sec22, active compounds read low 0.633 | S. cerevisiae deletion strains, locus YLR320W, strain mms22, active compounds read low 0.762 | S. cerevisiae deletion strains, locus YLR342W, strain FKS1, active compounds read low 0.514 | S. cerevisiae deletion strains, locus YLR357W, strain rsc2, active compounds read low 0.61 | S. cerevisiae deletion strains, locus YLR370C, strain arc18, active compounds read low 0.754 | S. cerevisiae deletion strains, locus YLR371W, strain rom2, active compounds read low 0.623 | S. cerevisiae deletion strains, locus YLR384C, strain iki3, active compounds read low 0.723 | S. cerevisiae deletion strains, locus YLR418C, strain cdc73, active compounds read low 0.502 | S. cerevisiae deletion strains, locus YML016C, strain PPZ1, active compounds read low 0.484 | S. cerevisiae deletion strains, locus YML032C, strain rad52, active compounds read low 0.861 | S. cerevisiae deletion strains, locus YML120C, strain ndi1, active compounds read low 0.822 | S. cerevisiae deletion strains, locus YML124C, strain tub3, active compounds read low 0.878 | S. cerevisiae deletion strains, locus YMR058W, strain fet3, active compounds read low 0.143 | S. cerevisiae deletion strains, locus YMR125W, strain sto1, active compounds read low 0.872 | S. cerevisiae deletion strains, locus YMR129W, active compounds read low 0.854 | S. cerevisiae deletion strains, locus YMR205C, strain PFK2, active compounds read low 0.51 | S. cerevisiae deletion strains, locus YMR223W, strain ubp8, active compounds read low 0.711 | S. cerevisiae deletion strains, locus YMR231W, strain pep5, active compounds read low 0.533 | S. cerevisiae deletion strains, locus YMR307W, strain GAS1, active compounds read low 0.53 | S. cerevisiae deletion strains, locus YNL067W, strain RPL9B, active compounds read low 0.697 | S. cerevisiae deletion strains, locus YNL071W, strain lat1, active compounds read low 0.898 | S. cerevisiae deletion strains, locus YNL153C, strain GIM3, active compounds read low 0.619 | S. cerevisiae deletion strains, locus YNL209W, strain ssb2, active compounds read low 0.277 | S. cerevisiae deletion strains, locus YNL233W, strain BNI4, active compounds read low 0.548 | S. cerevisiae deletion strains, locus YNL248C, strain rpa49, active compounds read low 0.842 | S. cerevisiae deletion strains, locus YNL271C, strain bni1, active compounds read low 0.886 | S. cerevisiae deletion strains, locus YNL298W, strain CLA4, active compounds read low 0.88 | S. cerevisiae deletion strains, locus YNL307C, strain MCK1, active compounds read low 0.775 | S. cerevisiae deletion strains, locus YNR052C, strain pop2, active compounds read low 0.824 | S. cerevisiae deletion strains, locus YOL006C, strain TOP1, active compounds read low 0.319 | S. cerevisiae deletion strains, locus YOL147C, strain pex11, active compounds read low 0.873 | S. cerevisiae deletion strains, locus YOR001W, strain rrp6, active compounds read low 0.836 | S. cerevisiae deletion strains, locus YOR061W, strain CKA2, active compounds read low 0.528 | S. cerevisiae deletion strains, locus YOR069W, strain VPS5, active compounds read low 0.606 | S. cerevisiae deletion strains, locus YOR070C, strain gyp1, active compounds read low 0.77 | S. cerevisiae deletion strains, locus YOR080W, strain dia2, active compounds read low 0.818 | S. cerevisiae deletion strains, locus YOR083W, strain WHI5, active compounds read low 0.616 | S. cerevisiae deletion strains, locus YOR106W, strain vam3, active compounds read low 0.832 | S. cerevisiae deletion strains, locus YOR136W, strain idh2, active compounds read low 0.84 | S. cerevisiae deletion strains, locus YOR144C, strain elg1, active compounds read low 0.893 | S. cerevisiae deletion strains, locus YOR184W, strain ser1, active compounds read low 0.661 | S. cerevisiae deletion strains, locus YOR265W, strain rbl2, active compounds read low 0.699 | S. cerevisiae deletion strains, locus YOR270C, strain vph1, active compounds read low 0.394 | S. cerevisiae deletion strains, locus YOR316C, strain cot1, active compounds read low 0.865 | S. cerevisiae deletion strains, locus YPL051W, strain arl3, active compounds read low 0.48 | S. cerevisiae deletion strains, locus YPL078C, strain atp4, active compounds read low 0.879 | S. cerevisiae deletion strains, locus YPL106C, strain sse1, active compounds read low 0.83 | S. cerevisiae deletion strains, locus YPL241C, strain CIN2, active compounds read low 0.788 | S. cerevisiae deletion strains, locus YPR119W, strain clb2, active compounds read low 0.914 | S. cerevisiae deletion strains, locus YPR163C, strain tif3, active compounds read low 0.771 | S. cerevisiae deletion strains, locus YPR167C, strain met16, active compounds read low 0.712 | S. cerevisiae deletion strains, strain wtn01, active compounds read low 0.632 | S. cerevisiae strains, strain wild type, active compounds read low 0.346
inactive: S. cerevisiae deletion strains, locus YBR009C, strain hhf1, active compounds read low 0.917 | S. cerevisiae deletion strains, locus YBR021W, strain FUR4, active compounds read low 0.958 | S. cerevisiae deletion strains, locus YBR171W, strain sec66, active compounds read low 0.939 | S. cerevisiae deletion strains, locus YBR279W, strain paf1, active compounds read low 0.988 | S. cerevisiae deletion strains, locus YCL016C, strain dcc1, active compounds read low 0.962 | S. cerevisiae deletion strains, locus YDL005C, strain med2, active compounds read low 0.981 | S. cerevisiae deletion strains, locus YDL040C, strain nat1, active compounds read low 1.01 | S. cerevisiae deletion strains, locus YDR001C, strain nth1, active compounds read low 0.931 | S. cerevisiae deletion strains, locus YDR137W, strain rgp1, active compounds read low 1.04 | S. cerevisiae deletion strains, locus YDR159W, strain sac3, active compounds read low 0.876 | S. cerevisiae deletion strains, locus YDR195W, strain ref2 0.896 | S. cerevisiae deletion strains, locus YER016W, strain bim1, active compounds read low 0.987 | S. cerevisiae deletion strains, locus YER110C, active compounds read low 0.927 | S. cerevisiae deletion strains, locus YGL078C, strain dbp3, active compounds read low 0.942 | S. cerevisiae deletion strains, locus YGL167C, strain pmr1, active compounds read low 0.996 | S. cerevisiae deletion strains, locus YGL227W, strain vid30, active compounds read low 0.973 | S. cerevisiae deletion strains, locus YGL240W, strain doc1, active compounds read low 0.977 | S. cerevisiae deletion strains, locus YGR252W, strain gcn5, active compounds read low 0.774 | S. cerevisiae deletion strains, locus YHR013C, strain ard1, active compounds read low 0.998 | S. cerevisiae deletion strains, locus YJL129C, strain trk1, active compounds read low 0.894 | S. cerevisiae deletion strains, locus YKL009W, strain mrt4, active compounds read low 1.02 | S. cerevisiae deletion strains, locus YKL068W, active compounds read low 0.977 | S. cerevisiae deletion strains, locus YKL085W, strain MDH1 (second series), active compounds read low 0.984 | S. cerevisiae deletion strains, locus YKL085W, strain MDH1, active compounds read low 0.984 | S. cerevisiae deletion strains, locus YKL160W, strain elf1, active compounds read low 0.99 | S. cerevisiae deletion strains, locus YLL026W, active compounds read low 0.94 | S. cerevisiae deletion strains, locus YLL041C, strain sdh2, active compounds read low 0.979 | S. cerevisiae deletion strains, locus YLR102C, strain apc9, active compounds read low 0.93 | S. cerevisiae deletion strains, locus YMR078C, strain ctf18, active compounds read low 0.92 | S. cerevisiae deletion strains, locus YNL250W, strain rad50, active compounds read low 0.951 | S. cerevisiae deletion strains, locus YNL322C, strain KRE1 (second series), active compounds read low 0.943 | S. cerevisiae deletion strains, locus YNR049C, strain mso1, active compounds read low 0.958 | S. cerevisiae deletion strains, locus YOL012C, strain htz1 0.278 | S. cerevisiae deletion strains, locus YOR290C, strain snf2, active compounds read low 0.887 | S. cerevisiae deletion strains, locus YPL240C, strain hsp82, active compounds read low 0.956 | S. cerevisiae deletion strains, locus YPR141C, strain kar3, active compounds read low 0.962
